About 7,900 targets were measured; listed, in parts, are those with a hit and a random draw of the rest. About 0.6% of all pairs of compound and target were hits.
Compound: c1cn2cc(-c3ccc4cn[nH]c4c3)nc(Nc3ccc(N4CCOCC4)cc3)c2n1 [entospletinib]
Assay: log2 fold change, soluble protein after heating vs DMSO (PISA); higher = thermal stabilisation; K562 cells, 10 uM, 30 min; active = over 0.2 and 3.5 SD of the protein, either way, in both replicates (recomputed)
Outline: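 Values are thermal stability changes relative to control samples and are taken from duplicates. They are stated as log2 fold changes. Before quantification by TMTpro 16plex LC-MS/MS with equalised channel sums, K562 cells at 2×10^6 cells/mL were treated with 10 μM compound for 30 min, heated in aliquots for 3 min across 48°C-58°C, pooled, extracted in PBS with 0.5% NP-40 at 4°C, and centrifuged at 21,000xg for 90 min to give the soluble supernatant.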

Sequence of UniProt Q08AE8 (Q08AE8 whole entry, looked up): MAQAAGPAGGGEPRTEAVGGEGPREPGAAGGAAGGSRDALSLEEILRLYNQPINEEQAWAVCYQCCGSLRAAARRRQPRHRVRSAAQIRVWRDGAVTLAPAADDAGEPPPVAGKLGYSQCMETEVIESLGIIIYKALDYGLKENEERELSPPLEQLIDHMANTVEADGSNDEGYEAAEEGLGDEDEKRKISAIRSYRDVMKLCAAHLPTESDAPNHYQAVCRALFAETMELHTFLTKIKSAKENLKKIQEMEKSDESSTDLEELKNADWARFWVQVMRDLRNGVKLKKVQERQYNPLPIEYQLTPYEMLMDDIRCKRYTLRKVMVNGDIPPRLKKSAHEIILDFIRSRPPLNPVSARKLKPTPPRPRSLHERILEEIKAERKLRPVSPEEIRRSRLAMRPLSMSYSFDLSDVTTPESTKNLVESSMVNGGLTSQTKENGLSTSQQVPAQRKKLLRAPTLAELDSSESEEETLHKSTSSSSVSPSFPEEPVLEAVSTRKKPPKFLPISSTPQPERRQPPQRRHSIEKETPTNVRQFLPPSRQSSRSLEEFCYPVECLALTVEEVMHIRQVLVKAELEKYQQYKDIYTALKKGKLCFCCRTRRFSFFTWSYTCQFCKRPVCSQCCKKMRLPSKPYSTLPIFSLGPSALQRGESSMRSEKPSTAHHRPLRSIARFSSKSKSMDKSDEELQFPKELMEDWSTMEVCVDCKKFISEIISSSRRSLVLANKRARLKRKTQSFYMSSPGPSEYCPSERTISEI
Sequence of UniProt Q96QD8 (Q96QD8 whole entry, looked up): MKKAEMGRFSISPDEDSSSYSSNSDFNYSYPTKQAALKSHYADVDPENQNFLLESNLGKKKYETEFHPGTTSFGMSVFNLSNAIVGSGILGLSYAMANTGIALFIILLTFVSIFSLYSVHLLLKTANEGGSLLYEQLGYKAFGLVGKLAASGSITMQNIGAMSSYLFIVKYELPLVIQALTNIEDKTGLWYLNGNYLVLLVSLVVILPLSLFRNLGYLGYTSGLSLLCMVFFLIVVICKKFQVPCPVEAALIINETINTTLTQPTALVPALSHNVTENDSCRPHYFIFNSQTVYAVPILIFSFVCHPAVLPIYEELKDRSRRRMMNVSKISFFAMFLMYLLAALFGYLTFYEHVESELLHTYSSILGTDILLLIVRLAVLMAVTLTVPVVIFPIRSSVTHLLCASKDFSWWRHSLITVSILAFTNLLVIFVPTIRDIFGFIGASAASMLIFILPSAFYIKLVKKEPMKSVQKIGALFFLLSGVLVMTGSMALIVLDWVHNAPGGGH
Sequence of UniProt Q8WXA9 (Q8WXA9 whole entry, looked up): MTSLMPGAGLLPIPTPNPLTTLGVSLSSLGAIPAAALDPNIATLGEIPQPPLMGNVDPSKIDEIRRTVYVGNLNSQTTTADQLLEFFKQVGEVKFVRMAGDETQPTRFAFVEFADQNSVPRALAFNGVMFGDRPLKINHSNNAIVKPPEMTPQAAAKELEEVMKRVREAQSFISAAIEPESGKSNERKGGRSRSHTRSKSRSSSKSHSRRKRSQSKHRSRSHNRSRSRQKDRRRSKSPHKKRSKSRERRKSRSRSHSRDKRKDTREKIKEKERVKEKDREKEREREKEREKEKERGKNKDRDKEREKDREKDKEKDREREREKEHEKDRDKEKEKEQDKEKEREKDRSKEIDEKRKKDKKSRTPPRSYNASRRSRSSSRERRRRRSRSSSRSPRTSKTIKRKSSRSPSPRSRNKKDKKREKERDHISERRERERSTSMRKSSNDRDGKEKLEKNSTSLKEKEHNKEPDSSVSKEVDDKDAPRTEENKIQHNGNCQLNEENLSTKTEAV
Sequence of UniProt Q9UMY4 (Q9UMY4 whole entry, looked up): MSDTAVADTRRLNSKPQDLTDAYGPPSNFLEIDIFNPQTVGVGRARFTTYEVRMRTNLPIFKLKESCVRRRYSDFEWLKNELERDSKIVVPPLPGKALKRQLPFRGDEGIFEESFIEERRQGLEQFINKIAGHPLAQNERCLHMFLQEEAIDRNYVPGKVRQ
Sequence of UniProt P08579 (P08579 whole entry, looked up): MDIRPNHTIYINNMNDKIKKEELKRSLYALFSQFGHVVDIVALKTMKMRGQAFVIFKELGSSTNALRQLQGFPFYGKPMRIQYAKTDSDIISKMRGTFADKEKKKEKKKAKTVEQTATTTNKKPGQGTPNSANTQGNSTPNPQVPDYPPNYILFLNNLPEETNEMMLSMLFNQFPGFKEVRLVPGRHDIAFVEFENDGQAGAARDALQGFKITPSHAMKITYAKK
Sequence of UniProt Q99805 (Q99805 whole entry, looked up): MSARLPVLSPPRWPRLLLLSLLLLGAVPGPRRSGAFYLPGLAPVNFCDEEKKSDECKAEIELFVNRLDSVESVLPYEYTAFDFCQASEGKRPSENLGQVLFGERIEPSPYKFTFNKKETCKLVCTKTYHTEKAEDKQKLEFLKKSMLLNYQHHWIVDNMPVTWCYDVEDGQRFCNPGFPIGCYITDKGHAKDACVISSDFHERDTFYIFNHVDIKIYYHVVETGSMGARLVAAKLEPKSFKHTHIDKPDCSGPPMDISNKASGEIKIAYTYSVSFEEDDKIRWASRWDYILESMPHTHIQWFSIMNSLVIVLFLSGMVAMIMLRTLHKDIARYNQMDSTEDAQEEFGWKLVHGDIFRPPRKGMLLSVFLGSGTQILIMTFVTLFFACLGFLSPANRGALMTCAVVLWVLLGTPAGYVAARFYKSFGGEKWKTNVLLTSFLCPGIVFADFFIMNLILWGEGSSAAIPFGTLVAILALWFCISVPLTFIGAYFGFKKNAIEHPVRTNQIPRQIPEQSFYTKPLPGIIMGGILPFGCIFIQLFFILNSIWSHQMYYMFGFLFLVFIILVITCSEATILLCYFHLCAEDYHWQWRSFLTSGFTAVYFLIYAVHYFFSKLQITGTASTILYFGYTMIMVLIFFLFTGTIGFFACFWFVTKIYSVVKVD
Sequence of UniProt Q8NEF9 (Q8NEF9 whole entry, looked up): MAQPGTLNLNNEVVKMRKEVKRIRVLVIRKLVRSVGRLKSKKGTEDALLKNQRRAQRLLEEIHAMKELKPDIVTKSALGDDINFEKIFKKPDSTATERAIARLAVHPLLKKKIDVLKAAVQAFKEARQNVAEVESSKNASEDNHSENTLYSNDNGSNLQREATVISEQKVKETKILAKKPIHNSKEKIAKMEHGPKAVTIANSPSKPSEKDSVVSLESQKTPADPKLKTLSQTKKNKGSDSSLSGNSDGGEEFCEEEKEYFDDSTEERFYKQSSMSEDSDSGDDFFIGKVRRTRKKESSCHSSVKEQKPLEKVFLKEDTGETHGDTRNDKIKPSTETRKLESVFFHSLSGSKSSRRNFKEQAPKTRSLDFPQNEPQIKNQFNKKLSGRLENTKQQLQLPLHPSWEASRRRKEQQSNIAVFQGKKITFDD
Sequence of UniProt Q9NQZ5 (Q9NQZ5 whole entry, looked up): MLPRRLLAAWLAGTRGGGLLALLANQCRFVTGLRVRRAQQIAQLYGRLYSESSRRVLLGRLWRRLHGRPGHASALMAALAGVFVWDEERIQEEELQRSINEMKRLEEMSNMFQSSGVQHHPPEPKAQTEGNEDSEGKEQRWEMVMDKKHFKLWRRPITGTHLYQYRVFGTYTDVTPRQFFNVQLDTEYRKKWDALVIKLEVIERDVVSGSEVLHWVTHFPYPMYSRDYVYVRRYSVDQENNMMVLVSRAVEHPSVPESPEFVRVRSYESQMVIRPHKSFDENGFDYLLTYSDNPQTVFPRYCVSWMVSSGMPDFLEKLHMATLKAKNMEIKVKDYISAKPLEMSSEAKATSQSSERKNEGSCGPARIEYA
Sequence of UniProt Q5T5C0 (Q5T5C0 whole entry, looked up): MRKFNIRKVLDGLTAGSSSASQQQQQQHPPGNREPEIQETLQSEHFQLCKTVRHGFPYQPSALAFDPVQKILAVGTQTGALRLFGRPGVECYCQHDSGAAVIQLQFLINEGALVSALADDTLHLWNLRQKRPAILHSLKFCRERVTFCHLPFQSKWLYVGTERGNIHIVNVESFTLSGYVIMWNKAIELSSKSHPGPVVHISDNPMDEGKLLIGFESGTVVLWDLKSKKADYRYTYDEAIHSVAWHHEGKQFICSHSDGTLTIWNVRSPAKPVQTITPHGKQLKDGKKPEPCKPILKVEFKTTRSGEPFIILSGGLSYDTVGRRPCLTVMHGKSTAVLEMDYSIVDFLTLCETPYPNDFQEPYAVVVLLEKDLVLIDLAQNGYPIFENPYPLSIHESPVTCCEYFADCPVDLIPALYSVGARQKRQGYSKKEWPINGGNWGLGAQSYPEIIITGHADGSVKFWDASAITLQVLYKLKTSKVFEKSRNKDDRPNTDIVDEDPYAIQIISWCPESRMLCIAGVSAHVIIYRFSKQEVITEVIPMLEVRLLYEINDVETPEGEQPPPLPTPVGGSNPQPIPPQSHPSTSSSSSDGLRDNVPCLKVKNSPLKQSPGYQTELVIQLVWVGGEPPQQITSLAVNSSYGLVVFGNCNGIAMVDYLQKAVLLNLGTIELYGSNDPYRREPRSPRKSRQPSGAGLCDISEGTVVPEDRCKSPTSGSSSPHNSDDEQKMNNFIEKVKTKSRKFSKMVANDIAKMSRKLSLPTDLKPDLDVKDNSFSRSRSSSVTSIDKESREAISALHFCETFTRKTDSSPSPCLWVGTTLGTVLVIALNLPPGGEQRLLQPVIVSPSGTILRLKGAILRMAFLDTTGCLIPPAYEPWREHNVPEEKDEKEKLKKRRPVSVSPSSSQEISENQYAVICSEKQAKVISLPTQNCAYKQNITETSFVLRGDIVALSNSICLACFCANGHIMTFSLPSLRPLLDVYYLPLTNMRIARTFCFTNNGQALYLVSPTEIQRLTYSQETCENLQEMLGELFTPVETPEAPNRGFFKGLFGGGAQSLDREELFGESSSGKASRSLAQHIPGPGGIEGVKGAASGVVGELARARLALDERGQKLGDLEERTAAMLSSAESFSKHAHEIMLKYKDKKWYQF

log2 fold change, inactive:
STXBP5 (UniProt Q5T5C0) 0.01
TM9SF2 (UniProt Q99805) 0.023
SPIRE1 (UniProt Q08AE8) -0.085
SLC25A4 (UniProt P12235) -0.009
SRFBP1 (UniProt Q8NEF9) -0.082
SLC38A2 (UniProt Q96QD8) -0.02
STARD7 (UniProt Q9NQZ5) -0.052
SNRPB2 (UniProt P08579) -0.026
SPTBN1 (UniProt Q01082) 0.024
SREK1 isoform 2 (UniProt Q8WXA9) -0.026
SNX12 isoform 1 (UniProt Q9UMY4) -0.005
SLC6A6 (UniProt P31641) -0.067

Source: the supplement of paper PMC10849652
